Here are results for 12 compounds from PubChem BioAssay (NCI).

What all share (assay): NCI-60 one-dose screen, 48 h (100 = growth as untreated, 0 = no growth, -100 = all killed)
Holding throughout (conditions): 10 µM unless noted

The test system of assay [1] is SR leukemia.
Assay [2] concerns RPMI-8226 leukemia.
Assay [3] relates to OVCAR-8 ovarian.
Assay [4] concerns OVCAR-5 ovarian.
Assay [5] concerns OVCAR-4 ovarian.
Assay [6] has as its system SK-OV-3 ovarian.
Assay [7] concerns IGROV1 ovarian.
The test system of assay [8] is OVCAR-3 ovarian.
In assay [9] the test system is HS 578T breast.
For assay [10], the system named is NCI/ADR-RES ovarian.

Compounds without any hit were thinned out: in the full panel of roughly 83,000, 20% have a hit.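 Values shown are percent growth following 48 h exposure of cells in 96-well plates to a single concentration of compound; below 10 was considered active.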 A number with no mark means an inactive call. The source made the active and inactive calls.

Consider `O=C(Nc1ccccc1OC(=O)c1ccccc1)c1ccccc1`, for which the growth in assay [1] was 58.8%; in assay [2], 91.7%; in assay [3], 92.6%; in [4] it was 93.1%; in assay [5], 63.5%; in [6], 89.2%. Moreover, the growth in assay [7] was 90.6%; in assay [8] it was 77.7%; in assay [9], 101%; in [10], 87.8%.

On to `COC(=O)[C@H](Cc1cn(C)cn1)NC(=O)[C@@H](NC(=O)Nc1cc(C(F)(F)F)cc(C(F)(F)F)c1)C(C)C`, for which the growth in assay [1] was -33.5% [100 µM] (active); in [2] it was -42.9% [100 µM] (active); in assay [3] it was -80% [100 µM] (active); in assay [4] it was -96.1% [100 µM] (active); in assay [5], -96.5% [100 µM] (active); in assay [6] it was -100% [100 µM] (active). For the same compound, the growth in assay [7] was -70.9% [100 µM] (active); in assay [8], -97.3% [100 µM] (active); in assay [9] it was 0.492% [100 µM] (active); in [10], -21.6% [100 µM] (active).

For the compound `COc1cnc2c(c1)C(=O)c1c-2n(CCCN2CCCC2)c(=O)c2cc(F)ccc12`, the growth in assay [1] is -9.13% (active); in [2] it was -22.8% (active); in [3], -13.3% (active); in assay [4], 5.78% (active); in assay [5], 4.61% (active); in assay [6], -24.6% (active). Also, the growth in [7] is 4.37% (active); in [8], -29.1% (active); in assay [9], 23.8%; in [10], -3.22% (active).

As for `COc1cccc2c1C(=O)c1c(O)c3c(c(O)c1C2=O)C[C@@](O)(C(C)=O)C[C@@H]3O[C@H]1C[C@H](N)[C@H](O)[C@H](C)O1`, the growth in [1] was -5.17% (active); in [2], -22.9% (active); in [3], -6.3% (active); in [4], 2.15% (active); in assay [5] it was -16.8% (active); in assay [6], 7.97% (active). The growth is -10.2% (active) in [7], -18.7% (active) in assay [8], -17.6% (active) in assay [9] and 11.8% in assay [10].

In the case of `O=C(N/N=C/c1cccc(O)c1O)c1ccccc1`, the growth is 18.2% in assay [1]; 32.1% in assay [2]; 4.99% (active) in assay [3]; 30.1% in [4]; 4.38% (active) in [5]; 41.2% in [6]. For the same compound, the growth in assay [7] was 6.87% (active); in [8], 16.2%; in assay [9] it was 66.1%; in assay [10] it was 11%.

`CC(C)OP(=O)(OC(C)C)c1ncc(-c2ccc(C(F)(F)F)cc2)c(NC2CCCCCC2)n1`: the growth is -30.3% [33.3 µM] (active) in assay [1]; -40.7% [33.3 µM] (active) in assay [2]; 0.0612% [33.3 µM] (active) in assay [3]; -89.1% [33.3 µM] (active) in [4]; 2.6% [33.3 µM] (active) in assay [5]; 8.69% [33.3 µM] (active) in [6]. Moreover, the growth in assay [7] is -11.2% [33.3 µM] (active); in assay [8], -96.8% [33.3 µM] (active); in assay [9], -30.1% [33.3 µM] (active); in [10] it was 3.22% [33.3 µM] (active).

Consider `O=Cc1ccccc1C(=O)O`, for which the growth is 89.8% in assay [1]; 106% in [2]; 104% in assay [3]; 97.9% in assay [4]; 92.6% in assay [5]; 104% in [6]. Besides, the growth in [7] is 110%; in [8] it was 102%; in assay [9], 100%; in assay [10] it was 104%.

As to `COc1ccc([N+](=O)[O-])c(S(=O)(=O)c2ccc(Cl)cc2)n1`, the growth in assay [1] was -16% (active); in [2], 34.9%; in assay [3] it was 71.7%; in assay [4], 77.1%; in assay [5], 68.7%; in assay [6] it was 97.2%. Also, the growth in [7] is 97.1%; in assay [8], 36.6%; in assay [9], 97.9%; in assay [10], 81.3%.

On to `COc1ccc2nc(N/N=C(\C)c3ccccn3)cc(C)c2c1`, for which the growth was -40.9% (active) in assay [1]; -25.1% (active) in [2]; 0.111% (active) in assay [3]; 20% in assay [4]; 14.8% in [5]; 15.8% in assay [6]. In addition, the growth in assay [7] was -44.1% (active); in assay [8], -78.5% (active); in assay [9], 6.09% (active); in [10], 12.4%.

Consider `C/C(=C\CCc1ccoc1)CC/C=C(\C)CCCN1CCSCC1`, for which the growth in [1] was 45.6%; in assay [2], 38.2%; in assay [3], 89.8%; in assay [4] it was 70.1%; in assay [5] it was 75.3%; in assay [6], 84.6%. The growth in assay [7] is 93.7%; in [8] it was 44.4%; in assay [9], 98.1%; in [10], 73.8%.

With `COc1ccc2c(c1)[n+](=O)c(/C=C/C(=O)c1cc(OC)c(OC)c(OC)c1)c(C)n2[O-]`, the growth was -10.6% (active) in assay [1]; -45.8% (active) in assay [2]; 3.84% (active) in assay [3]; 84% in assay [4]; 62.8% in [5]; 102% in assay [6]. The growth in assay [7] is 32.1%; in [8], 19.4%; in [9] it was 90.7%; in assay [10], 52.8%.

As for `O=C1c2cccc3c([N+](=O)[O-])ccc(c23)C(=O)N1CCCCl`, the growth in assay [1] is -6.13% [100 µM] (active); in [2], -11.6% [100 µM] (active); in [3], -64.2% [100 µM] (active); in assay [4], -92.5% [100 µM] (active); in assay [5] it was -97% [100 µM] (active); in assay [6], -99.6% [100 µM] (active). The growth in assay [7] was -57.7% [100 µM] (active); in assay [8], -87.1% [100 µM] (active); in assay [9] it was 23.3% [100 µM]; in assay [10], -37.9% [100 µM] (active).
